Measurements taken from PubChem BioAssay.
Calls of active or inactive are those of the source. Unless noted, no rule for the calls is given here.

Experiments:
[1] = HepG2 liver cancer cell viability effects, profiling panel, resazurin fluorescence, 24 h, PK04 Diversity Set (AID 1172); conditions: higher = more signal
[2] = basal S. cerevisiae growth modulation, no modifier, primary screen, OD600, strain BY4716, 24 h, basal condition (AID 1173); conditions: OD600, 24 h, higher = more signal, called active from +8 up or from −8 down
[3] = MM1S myeloma cell viability, profiling panel, resazurin fluorescence, basal, 24 h, PK04 Diversity Set (AID 1174); conditions: higher = more signal, called active from +8 up or from −8 down;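 also: MM1S multiple myeloma cell line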
[4] = biological target: Dihydroorotate dehydrogenase (quinone), mitochondrial (Plasmodium falciparum (isolate 3D7)) (UniProt Q08210); assay: PfDHODH enzyme inhibitors, primary screen, biochemical, C-terminal His tag, absorbance 600 nm (AID 1175); conditions: DCIP absorbance 600 nm, higher = more signal, called active from +8 up or from −8 down;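 also: recombinant parasite enzyme with a five histidine tag at its C terminus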
[5] = P. aeruginosa biofilm formation inhibitors, primary screen, strain PAO1, LB-PBS medium, absorbance 600 nm (AID 1176); conditions: P. aeruginosa PAO1 growth/biofilm, A600, 12 h; higher = more signal
[6] = S. cerevisiae RM11-1a growth modifiers, primary screen, strain RM11-1a, OD600, basal, 24 h (AID 1177); conditions: OD600, 24 h, higher = more signal, called active from +8 up or from −8 down;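 also: cultures grown under basal conditions with no added stressor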
[7] = E. coli acrAB mutant growth effects, primary screen, E. coli filamentation inducers, strain DRC39, OD650, 24 h (AID 1178); conditions: higher = more signal, called active from +8 up or from −8 down;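 also: growth measured as culture turbidity by optical density at 650 nm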
[8] = E. coli acrAB mutant growth effects, primary screen, E. coli filamentation inducers, strain DRC39, OD650, 48 h (AID 1179);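 also: screen aims at cell division blockers that make cells filament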; conditions: E. coli DRC39 delta-acrAB growth, higher = more signal, called active from +8 up or from −8 down
[9] = RPMI8226 myeloma cell viability, profiling panel, resazurin fluorescence, basal, 24 h, PK04 Diversity Set (AID 1180); conditions: higher = more signal;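 also: RPMI8826 multiple myeloma cell line at 5000 cells per well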
[10] = biological target: E3 ubiquitin-protein ligase XIAP (Homo sapiens) (UniProt P98170); assay: XIAP binders, primary screen, biophysical, small-molecule microarray, fluorescence 635 nm (AID 1181); conditions: small-molecule microarray binding, higher = more signal;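 also: score merges 667 nm emission and signal to noise over triplicate slides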
[11] = system: XIP peptide (Xip251-270) binding; assay: small-molecule binders of XIP peptide, primary screen, biochemical, small-molecule microarray, fluorescence 635/667 nm, 0.1 µg/mL protein (AID 1182); conditions: fluorescent protein binding, 635 nm, higher = more signal, called active from +8 up or from −8 down
XIP peptide (Xip251-270) = assay: small-molecule binders of XIP peptide, primary screen, biochemical, small-molecule microarray, fluorescence 635/667 nm, 0.5 µg/mL protein (AID 1183); conditions: small-molecule microarray binding, fluorescence 635 nm; higher = more signal
[12] = Plasmodium falciparum growth inhibition, primary screen, strain 3D7, DAPI fluorescence, 100 nL (AID 1184);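 also: parasites grown inside human red blood cells in medium with human serum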; conditions: P. falciparum 3D7 growth, 3 d, higher = more signal
[13] = biological target: Homeobox protein Hox-A13 (Mus musculus) (UniProt Q62424); assay: inhibitors of HoxA13-DNA binding, primary screen, biochemical, fluorescence polarization, labeled oligonucleotide (AID 1185); conditions: 15 min, higher = more signal, called active from +8 up or from −8 down
[14] = inhibitors of hydroxyurea-induced Chk1 phosphorylation, primary screen, imaging, HeLa, phospho-Chk1 antibody, percent positive cells (AID 1186); conditions: hydroxyurea-induced phospho-Chk1 immunofluorescence imaging, higher = more signal
[15] = inhibitors of hydroxyurea-induced Chk1 phosphorylation, primary screen, imaging, HeLa, phospho-Chk1 nuclear intensity (AID 1187); conditions: hydroxyurea-induced phospho-Chk1 immunofluorescence imaging, higher = more signal

Homeobox protein Hox-A13 (Mus musculus), sequence (Q62424 whole entry, looked up): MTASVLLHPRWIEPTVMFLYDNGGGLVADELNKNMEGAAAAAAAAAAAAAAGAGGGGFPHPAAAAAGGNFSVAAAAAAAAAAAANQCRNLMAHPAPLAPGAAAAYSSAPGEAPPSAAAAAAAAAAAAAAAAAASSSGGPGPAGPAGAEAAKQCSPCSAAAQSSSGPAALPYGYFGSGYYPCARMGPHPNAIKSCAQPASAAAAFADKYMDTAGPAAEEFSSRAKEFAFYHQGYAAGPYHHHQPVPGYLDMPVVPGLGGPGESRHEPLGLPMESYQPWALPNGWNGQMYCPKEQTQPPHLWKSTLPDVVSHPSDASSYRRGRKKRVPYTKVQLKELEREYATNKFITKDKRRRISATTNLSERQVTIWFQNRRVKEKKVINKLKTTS
E3 ubiquitin-protein ligase XIAP (Homo sapiens), sequence (P98170 whole entry, looked up): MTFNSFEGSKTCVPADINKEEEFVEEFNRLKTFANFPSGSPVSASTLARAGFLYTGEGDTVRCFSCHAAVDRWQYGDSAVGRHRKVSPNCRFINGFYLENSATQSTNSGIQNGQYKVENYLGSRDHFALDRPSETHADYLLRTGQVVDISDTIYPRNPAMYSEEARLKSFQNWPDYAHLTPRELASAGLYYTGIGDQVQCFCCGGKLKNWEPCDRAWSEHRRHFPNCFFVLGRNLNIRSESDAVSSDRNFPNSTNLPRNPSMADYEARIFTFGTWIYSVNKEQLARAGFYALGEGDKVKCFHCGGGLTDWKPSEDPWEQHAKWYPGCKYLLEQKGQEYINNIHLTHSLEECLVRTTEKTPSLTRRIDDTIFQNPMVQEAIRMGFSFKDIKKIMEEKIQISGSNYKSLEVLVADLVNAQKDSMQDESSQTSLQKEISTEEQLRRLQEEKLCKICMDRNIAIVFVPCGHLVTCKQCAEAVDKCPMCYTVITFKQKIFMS
Dihydroorotate dehydrogenase (quinone), mitochondrial (Plasmodium falciparum (isolate 3D7)), sequence (Q08210 whole entry, looked up): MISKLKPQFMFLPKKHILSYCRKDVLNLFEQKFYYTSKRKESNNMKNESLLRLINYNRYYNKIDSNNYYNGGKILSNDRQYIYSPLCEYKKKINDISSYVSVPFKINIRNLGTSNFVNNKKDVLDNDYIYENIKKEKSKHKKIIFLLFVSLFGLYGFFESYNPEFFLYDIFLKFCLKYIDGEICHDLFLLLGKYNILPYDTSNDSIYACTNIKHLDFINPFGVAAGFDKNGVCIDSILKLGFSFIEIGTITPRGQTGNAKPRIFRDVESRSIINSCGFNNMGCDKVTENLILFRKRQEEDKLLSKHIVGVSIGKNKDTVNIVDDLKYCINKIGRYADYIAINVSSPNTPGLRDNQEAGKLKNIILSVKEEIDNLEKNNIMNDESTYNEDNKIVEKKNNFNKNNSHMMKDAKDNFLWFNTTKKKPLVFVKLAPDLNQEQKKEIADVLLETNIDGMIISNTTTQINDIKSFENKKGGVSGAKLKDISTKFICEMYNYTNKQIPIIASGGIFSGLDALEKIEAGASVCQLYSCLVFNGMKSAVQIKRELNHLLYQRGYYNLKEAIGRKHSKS

Structure (SMILES) | z-score [1] | z-score [2] | z-score [3] | composite z-score [4] | z-score [5] | z-score [6] | z-score [7] | z-score [8] | z-score [9] | composite z-score [10] | composite z-score [11] | composite z-score (XIP peptide (Xip251-270)) | z-score [12] | z-score [13] | z-score [14] | z-score [15]
COC(=O)[C@@]1(Cc2ccccc2CN=[N+]=[N-])COC(c2ccc(OCCCO)cc2)=N1 | -0.639 | -5.02 (inactive) | -1.75 (inactive) | 0.37 (inactive) | 1.07 (inactive) | 0.593 (inactive) | 0.544 (inactive) | -0.74 (inactive) | -0.39 | -0.0582 | 1.31 (inactive) | 0.871 | -1.3 | -4.77 (inactive) | -0.184 (inactive) | 0.0494 (inactive)
COCCOC(=O)N1C(=O)[C@@]2(c3cc(C#CCCO)ccc31)[C@H](c1ccc(O)cc1)N1[C@H](c3ccccc3)[C@H](c3ccccc3)OC(=O)[C@H]1[C@@H]2C(=O)N1CCc2cc(OC)c(OC)cc2C1 | 0.458 | 0.537 (inactive) | 0.202 (inactive) | -1.1 (inactive) | 0.318 (inactive) | 1.26 (inactive) | 0.886 (inactive) | 0.821 (inactive) | 1.26 | -0.0272 | 0.0404 (inactive) | 0.786 | -0.0976 | -1.97 (inactive) | -0.0202 (inactive) | 0.0613 (inactive)
N[C@@H](Cc1ccccc1)Cn1cc(C2(O)CCCCC2)nn1 | -0.384 | -0.125 (inactive) | -0.156 (inactive) | -0.0324 (inactive) | 0.0672 (inactive) | -0.507 (inactive) | -0.0019 (inactive) | -0.607 (inactive) | -0.785 | -0.0767 | -0.0563 (inactive) | 0.0069 | 0.493 | -3.59 (inactive) | 0.43 (inactive) | 0.426 (inactive)
CN(C)C(=O)[C@]1(Cc2ccccc2CN=[N+]=[N-])N=C(c2ccc(OCCCO)cc2)O[C@@H]1c1ccccc1N=[N+]=[N-] | 0.142 | -0.0107 (inactive) | -1.54 (inactive) | -0.607 (inactive) | 0.0533 (inactive) | 1.37 (inactive) | 0.377 (inactive) | 0.529 (inactive) | -1.63 | 0.181 | 0.854 (inactive) | 0.624 | -1.89 | -1.57 (inactive) | -0.72 (inactive) | -0.903 (inactive)
CCC(CC)C(O)C1C=CC2C(=O)N(C)C(=O)C2N1N1CCCCC1 (centres undefined) | -0.735 | -0.0172 (inactive) | -1.21 (inactive) | -1.17 (inactive) | 0.571 (inactive) | -0.266 (inactive) | -0.652 (inactive) | -0.686 (inactive) | -1.12 | 0.167 | 0.865 (inactive) | 0.708 | 0.907 | -6.35 (inactive) | 0.687 (inactive) | 0.562 (inactive)
COc1cc2c(cc1O)C(C1CC1)N(Cc1ccc([N+](=O)[O-])o1)CC2 (centres undefined) | -0.145 | -1.49 (inactive) | -0.0144 (inactive) | -4.24 (inactive) | 0.0898 (inactive) | -0.346 (inactive) | -0.698 (inactive) | -0.821 (inactive) | 0.211 | 0.234 | 0.402 (inactive) | 0.315 | -0.993 | -6.04 (inactive) | -0.0479 (inactive) | 0.125 (inactive)
CCOC(=O)C1=CC[C@@H](c2ccccc2)N(S(=O)(=O)C[Si](C)(C)C)[C@H]1c1ccccc1 | 0.128 | 0.945 (inactive) | -0.013 (inactive) | 0.407 (inactive) | 0.257 (inactive) | -0.42 (inactive) | -0.618 (inactive) | -1.59 (inactive) | 0.343 | -0.125 | 0.127 (inactive) | 0.704 | -1.86 | -1.35 (inactive) | 0.587 (inactive) | 0.496 (inactive)
CC(=O)NCCCC[C@@H]1NC(=O)[C@@H]2C[C@H](C(=O)NCCCCCC[N+](C)(C)C)[C@H](c3ccc(O)cc3)N2C1=O | -0.793 | 0.857 (inactive) | -0.471 (inactive) | -1.24 (inactive) | -0.807 (inactive) | 0.0885 (inactive) | -0.241 (inactive) | -0.229 (inactive) | -0.854 | 0.123 | 0.0817 (inactive) | 0.846 | 1.12 | -2.45 (inactive) | 0.956 (inactive) | 0.817 (inactive)
C=CC[C@]1(C(=O)NCCCOC)N=C(c2ccc(OCCCO)cc2)O[C@H]1c1ccccc1 | 0.998 | -0.96 (inactive) | 0.619 (inactive) | -0.205 (inactive) | -0.661 (inactive) | 0.0543 (inactive) | 0.178 (inactive) | 0.735 (inactive) | 1.36 | 0.102 | 0.227 (inactive) | 0.659 | -0.67 | -6.7 (inactive) | -0.132 (inactive) | 0.0245 (inactive)
CCOC(=O)C1=CC[C@@H](c2ccc(F)cc2)N(S(=O)(=O)c2ccc(C)cc2)[C@H]1c1ccc([N+](=O)[O-])cc1 | 1.09 | 1.18 (inactive) | 0.0003 (inactive) | -0.554 (inactive) | 0.0362 (inactive) | 0.248 (inactive) | 0.253 (inactive) | 0.321 (inactive) | -0.678 | 0.0077 | 0.1 (inactive) | 0.559 | -1.8 | 0.532 (inactive) | 0.355 (inactive) | 0.593 (inactive)
COc1ccc(NC(=O)O[C@H]2[C@H](OC(=O)Nc3ccc4c(c3)OCO4)[C@H](OC(=O)Nc3ccc4c(c3)OCO4)[C@@H](OC)O[C@@H]2CO)cc1 | -0.637 | 1.41 (inactive) | -0.366 (inactive) | 0.229 (inactive) | 0.826 (inactive) | 1.88 (inactive) | 0.677 (inactive) | 0.18 (inactive) | -0.686 | 0.52 | 1.04 (inactive) | 0.866 | -2.24 | -4.94 (inactive) | -0.246 (inactive) | 0.267 (inactive)
CCCCC(=C=CC[C@@H](O)c1cccc(OCCO)c1)CCO | 0.695 | -1.26 (inactive) | -0.0452 (inactive) | -0.376 (inactive) | 0.424 (inactive) | 0.549 (inactive) | 1.14 (inactive) | 0.839 (inactive) | 1.37 | -0.0853 | -0.0509 (inactive) | 0.106 | -0.0161 | -2.25 (inactive) | -0.875 (inactive) | -0.341 (inactive)
COCCCNC(=O)[C@@H]1c2ccccc2C(=O)N(Cc2cc(C(F)(F)F)cc(C(F)(F)F)c2)[C@H]1c1ccc(CO)cc1 | -0.249 | -0.65 (inactive) | -0.0193 (inactive) | 0.721 (inactive) | 0.196 (inactive) | -0.432 (inactive) | 0.153 (inactive) | 0.304 (inactive) | 0.431 | 0.0871 | -0.313 (inactive) | -0.903 | -1.14 | -3.22 (inactive) | -0.334 (inactive) | -0.768 (inactive)
NCCCC[C@@H]1NC(=O)[C@H]2C[C@@H](C(=O)NCc3ccc(F)cc3)[C@@H](c3ccc(O)cc3)N2C1=O | 0.175 | 1.15 (inactive) | 0.247 (inactive) | -0.17 (inactive) | 0.174 (inactive) | 1.02 (inactive) | 0.207 (inactive) | -0.277 (inactive) | 0.191 | 0.226 | 2.07 (inactive) | 0.563 | 0.338 | -4.42 (inactive) | -0.52 (inactive) | -0.367 (inactive)
COCCOC(=O)N1C(=O)[C@@]2(c3cc(C#CC4=CCCCC4)ccc31)[C@H](c1ccc(OCCO)cc1)N1[C@H](c3ccccc3)[C@H](c3ccccc3)OC(=O)[C@H]1[C@@H]2C(=O)N1CCCCCCC1 | -0.748 | -0.747 (inactive) | -0.168 (inactive) | -0.859 (inactive) | 3.23 (inactive) | -0.766 (inactive) | -0.363 (inactive) | 0.817 (inactive) | -0.435 | 0.248 | 1.32 (inactive) | 0.822 | -2.06 | -15.2 (active) | -0.002 (inactive) | 0.437 (inactive)
CCCCN1CC=CC23O[C@@H]4C=CCOC(=O)[C@@H]4[C@H]2C(=O)N(CCO)[C@@H]3C1=O (some centres undefined) | -0.394 | 1.31 (inactive) | -0.202 (inactive) | -0.161 (inactive) | -0.208 (inactive) | -0.322 (inactive) | 0.233 (inactive) | 0.109 (inactive) | -0.236 | -0.239 | 0.64 (inactive) | -0.964 | 1.12 | -3.84 (inactive) | -0.338 (inactive) | -0.424 (inactive)
COC(=O)[C@H](Cc1ccc(O)cc1)N1CC2=CCCC=C[C@@H]2[C@H]1[C@H](O)Cc1ccccc1 | 0.969 | -2.95 (inactive) | 0.658 (inactive) | -0.574 (inactive) | 0.106 (inactive) | -0.889 (inactive) | 1.34 (inactive) | 1.34 (inactive) | 0.601 | -0.219 | -0.0324 (inactive) | 0.419 | -1.63 | -8.16 (active) | -1.09 (inactive) | -1.18 (inactive)
CCOC(=O)C[C@H]1[C@H](OC(=O)Cc2ccc3c(c2)OCO3)[C@@H](NC(=O)c2ccccc2)c2cc(OCCCO)ccc2N1C(=O)Cc1ccc(OC)cc1 | -0.0111 | -0.644 (inactive) | -0.234 (inactive) | -1.37 (inactive) | 0.407 (inactive) | -1.86 (inactive) | 1.68 (inactive) | 2.05 (inactive) | 0.636 | -0.162 | 0.659 (inactive) | 0.288 | -1.35 | -3 (inactive) | -1.29 (inactive) | -1.25 (inactive)
NC(=O)N1C(=O)C2C(C1=O)C1C=C(CCCO)C2C(c2ccc(CN3CCCC3)cc2)N1Cc1cccc(OC(F)(F)F)c1 (centres undefined) | -0.708 | -0.491 (inactive) | -0.504 (inactive) | -4.9 (inactive) | -0.66 (inactive) | -0.219 (inactive) | -0.385 (inactive) | -0.579 (inactive) | -0.884 | 0.101 | 0.106 (inactive) | -0.133 | -2.28 | -7.26 (inactive) | 0.0295 (inactive) | 0.298 (inactive)
